The text below walks through data of PubChem BioAssay (NCI).

SMILES strings stand for the structures. “And” between values parts separate entries of the source, which are not always exact repeats. Identical values can stand only once. This is part of a sample that, as a whole, favours compounds with a hit. Of some 83,000 tested, about 20% had one in any assay.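 Values shown are percent growth following 48 h exposure of cells in 96-well plates to a single concentration of compound; below 10 was considered active.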 A number with no mark means an inactive call. The source made the active and inactive calls.

The assay concerns MDA-MB-468 breast. In words: NCI-60 one-dose screen, 48 h (100 = growth as untreated, 0 = no growth, -100 = all killed). The note with it: 10 µM unless noted. The protocol:
Growth inhibition of the MDA-MB-468 human Breast tumor cell line is measured as a screen for anti-cancer activity. Cells are grown in 96 well plates and exposed to the test compound for 48 hours. Compounds are tested at a single concentration, which is 10^-5 M for most compounds. The reported endpoint is percent growth (GI% or GIPRCNT), where numbers from 0 - 100% represent growth inhibition, and numbers from -100% - 0 represent cell death. For example, a value of 40 represents 60% growth inhibition. A value of 0 means no net growth occurred over the course of the experiment. A value of -40 indicates 40% of cells at the beginning of the experiment died by the end of the experiment. A value of -100 means all cells are dead at the end of the experiment.
NCI-60 Human Tumor Cell Lines Screen was performed using the standard one-dose NCI protocol, which is described in more detail at https://dtp.cancer.gov/discovery_development/nci-60/default.htm.
Compounds with GIPRCNT values below 10 were considered active. Activity score was based on GIPRCNT using the following formula: […]
Score is 0 for GIPRCNT values of 100 or above, 50 for GIPRCNT values of 0, and 100 for GIPRCNT values of -100.
With `CC(C)(C)c1cc(C(=O)Nc2ccccc2C(=O)NCCN)cc(C(C)(C)C)c1`, the growth was -76.7% (active).

Take `Nc1c(C(=O)C[C@@H](N)CO)ccc2c1C(=O)CCO2`: the growth was -14.1% (active).

Consider `O=C(/C=C/c1cccc(Nc2ccnc3cc(Cl)ccc23)c1)c1ccc(Cl)cc1`, for which the growth was 27.6%.

With `O=C(N=Nc1c(O)[nH]c2ccccc12)c1cc(-c2ccccc2)on1`, the growth was 109%.

On to `Nc1nc(N)c2c(n1)NC(c1ccccc1)C1CCc3ccccc3C1=N2` (stereo not given), for which the growth was -12.7% (active).

`CN(C)c1ccc(C2Nc3ccccc3-n3cccc32)cc1` (stereo not given): the growth was -50.4% (active).

For the molecule `COc1ccc(CN2C(=O)/C(=C\C(=O)c3ccc(OCCN4CCCCC4)cc3)c3ccccc32)cc1`, the growth was 53.3%.

For `CCCCn1c(=O)[nH]c(N)c(C(c2ccc(F)cc2)c2c(N)[nH]c(=O)n(CCCC)c2=O)c1=O`, the growth was 51.2%.

For `N#CC1=C(N)OC2=C(C(=O)CCC2)C1c1ccco1` (stereo not given), the growth is 115%.

Regarding `O=C1OCC2=C1C(c1ccc(Cl)c(Cl)c1)c1cc3c(cc1N2CCO)CCC3` (stereo not given), the growth was 22.9%.

Consider `COc1cc(OCc2cccc(-c3ccccc3)c2C)cc(OC)c1CN1CCCCC1C(=O)NCCOCCOCCN` (stereo not given), for which the growth is 30%.

On to `O=C1/C=C/[C@@H](O)[C@@H]2C[C@@H](O)C[C@H]2/C=C/CCC[C@@H](O)CCO1`, for which the growth is -17% (active).

In the case of `COc1ccc2nc3cc(Cl)ccc3c(Nc3ccc(O)c(CN4CCCC4)c3)c2c1`, the growth is -35.9% (active).

For `c1ccc(C2NCCNC2c2ccccc2)cc1` (stereo not given), the growth is 111%.

`Cc1ccc(NC(=O)c2nc(S(C)(=O)=O)oc2-c2ccc(F)cc2)cc1Nc1ccc2ncn(C)c(=O)c2c1`: the growth is 16.8%.

On to `C=C(C)[C@@H]1CC[C@]2(C(=O)OCCOCCOCC[P+](c3ccccc3)(c3ccccc3)c3ccccc3)CC[C@]3(C)[C@H](CC[C@@H]4[C@@]5(C)CC[C@H](C)C(C)(C)[C@@H]5CC[C@]43C)[C@@H]12`, for which the growth was -67.6% (active).

Turning to `Cc1ccc(Cl)cc1N1CCN(C(=O)[C@@H]2C[C@@H]2c2ccc(F)cc2)CC1`, the growth was 75.3%.

In the case of `Cc1cc(C)n(Cc2cc(C(C)(C)C)cc(C(C)(C)C)c2)c(=O)c1C#N`, the growth was 97.4%.

Take `C[C@@H](c1ccccc1)[C@@H](C(=O)O)c1ccccc1`: the growth is 96.7%.

Turning to `CC12CCC3C4(C)COC(c5ccco5)OC4CCC3(C)C1CC(C1=CCOC1=O)O2` (stereo not given), the growth is 91.8%.

In the case of `Nc1c(C(=O)Nc2ccccn2)sc2nc3c(cc12)CCCCCC3`, the growth is 8.53% (active).

For `COc1ccc2nc(-n3nc(C)cc3C)c(-n3nc(C)cc3C)nc2c1`, the growth was 103%.

Take `CC(C)(C)NCCC(O)c1cc(C(F)(F)F)nc2c(C(F)(F)F)cccc12` (stereo not given): the growth was 70.9%.

`COc1cc2c(cc1OC)C(=O)/C(=C/c1cc(C)c(O)c(C)c1)S2`: the growth was 11.4%.

For the molecule `CN1CCc2c(sc3nc4n(-c5ccc(Cl)cc5)cnn4c(=O)c23)C1`, the growth was 81.7%.

For `O=C(/C=C(/C=C/c1coc2ccccc12)OB(F)F)/C=C/c1coc2ccccc12`, the growth was 112%.

As for `O=S(=O)(NCCNc1cc(-c2cn(-c3ccccc3)nc2-c2ccccc2)ccn1)c1cccc2ccccc12`, the growth is 36.6%.

As for `COc1ccc(C(=O)c2cc3c(OC)c(OC)c(OC)cc3[nH]2)cc1`, the growth was 20.6%.

Regarding `NC1=CC(=O)c2ccccc2C1=O`, the growth is 96.2%.

In the case of `Cc1sc2nc(NCc3ccccc3Cl)[nH]c(=O)c2c1C`, the growth was 101%.

Regarding `CNCCCOc1c(Br)cc(CCNC(=O)/C(Cc2ccc(OC)c(Br)c2)=N/O)cc1Br`, the growth is 48.5%.

In the case of `c1ccc(N2N=C(c3cccc(Nc4ccncc4)c3)CC2c2ccc3c(c2)OCO3)cc1` (stereo not given), the growth is 15.1%.

As to `NCCCCCCNc1cc(-c2cccc(OC(F)(F)F)c2)nc2ccc(N3CCCC3)cc12`, the growth is -87.9% (active).

For the molecule `CC(C)(C)CC(C)(C)n1nnnc1C(NC12CC3CC(CC(C3)C1)C2)c1ccccc1` (stereo not given), the growth is 65.7%.

On to `CCOC(=O)c1ccc(N(CCC(=O)O)C(C)=O)cc1`, for which the growth is 99.9%.

In the case of `O=C(Nc1ccc(-c2ccnc(Nc3ccc(N4CCOCC4)cc3)n2)cc1)[C@@H]1CCCN1`, the growth was 36.2%.

For `CC(C)(C)c1cc(Cl)c(O)c(CNCCO)c1`, the growth was 96.1%.

For the molecule `Oc1ccccc1C=Nc1ccc(N2CCN(c3ccccc3)CC2)cc1`, the growth was 108%.

Consider `c1ncc2[nH]cnc2n1`, for which the growth is 96%.

With `Nc1ncnc2c1ncn2C1CC(O)C(CO)O1` (stereo not given), the growth was 113% and 99.9%.
